This passage reports outcome and AC50 results from PubChem BioAssay (EPA / NIEHS).

The structures appear in SMILES notation. Results filed as inconclusive are left out. Active and inactive are the calls of the source. The calls were made as follows, unless noted: active = hit-call score of the fitted dose curve at least 0.9, where 1 is the maximum; inactive = score below 0.9.

The nature of experiment [1]: CCTE_Shafer_MEA_dev_firing_rate_mean: CCTE's Neural Network Formation Assay for Mean Firing Rate, Shafer Lab (AID 2284031). The procedure, abridged: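 Extracellular spike frequency, AUC over DIV 5–12 recordings, in rat cortical neuron MEA cultures dosed from plating; loss direction vs DMSO.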
The nature of experiment [2]: CCTE_Shafer_MEA_dev_per_burst_spike_percent: CCTE's Neural Network Formation Assay for Percent of Spikes in a Burst, Shafer Lab (AID 2284032). The procedure, abridged: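 Value is trapezoidal AUC over recordings on days 5, 7, 9 and 12 of the well-mean fraction of spikes falling in single-electrode bursts; rat cortical cultures exposed continuously from plating, treatment renewed DIV 5 and 9, fitted downward against DMSO.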

The nature of experiment [3]: CCTE_Shafer_MEA_dev_active_electrodes_number: CCTE's Neural Network Formation Assay for Number of Active Electrodes, Shafer Lab (AID 2284040; active = hit-call score of the fitted dose curve at least 0.9, where 1 is the maximum;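 also: potency for loss of active electrodes versus DMSO so lower counts are hits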). The procedure, abridged:
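Developing rat cortical networks on MEAs, exposed DIV 0–12. Value is the AUC of active-electrode counts (≥5 spikes/min) from days 5, 7, 9, 12, relative to DMSO.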

Experiment [4] can be described thus: CCTE_Shafer_MEA_dev_burst_rate: CCTE's Neural Network Formation Assay for Burst Rate, Shafer Lab (AID 2284042). The procedure, abridged:
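Cells plated, treated day 0; recorded DIV 5, 7, 9, 12; fed and re-treated DIV 5, 9. Endpoint: bursts per recording time, active-electrode well mean, trapezoidal AUC, fitted in decreasing direction against DMSO baseline.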

Experiment [5] is described as follows: CCTE_Shafer_MEA_dev_per_burst_interspike_interval: CCTE's Neural Network Formation Assay for Burst Interspike Interval, Shafer Lab (AID 2284044). The procedure, abridged:
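Primary rat cortical neurons on 48-well MEA plates, exposed from day 0 through day 12, treatment renewed at DIV 5 and 9. Within-burst interspike interval recorded days 5, 7, 9, 12, well-averaged, summarised as AUC; negative fit versus DMSO.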

A short description of experiment [6]: CCTE_Shafer_MEA_dev_burst_duration_mean: CCTE's Neural Network Formation Assay for Mean Burst Duration, Shafer Lab (AID 2284045). The procedure, abridged:
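Network-formation assay in primary rat cortical neurons; treatment spans twelve days of development. Mean burst duration per well is integrated by trapezoidal AUC and fitted in the loss-of-signal direction against DMSO baseline.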

The nature of experiment [7]: CCTE_Shafer_MEA_dev_interburst_interval_mean: CCTE's Neural Network Formation Assay for Mean Interburst Interval, Shafer Lab (AID 2284046).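 Also: well-mean interburst interval of bursting electrodes as AUC over four recording days; curve fitted for decrease in interburst interval relative to DMSO.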 The procedure, abridged:
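Developing rat cortical networks on 48-well MEAs receive compound from the day of plating. Burst intervals from each active electrode are averaged per well, and AUC over the recording days is fitted in the negative direction against DMSO.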

The nature of experiment [8]: CCTE_Shafer_MEA_dev_inter_network_spike_interval_mean: CCTE's Neural Network Formation Assay for Mean Inter-network Spike Interval, Shafer Lab (AID 2284047). The procedure, abridged: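 Rat cortical cultures, 1.5 x 10^5 cells/well on 48-well MEA plates; continuous exposure days 0–12, medium and compound refreshed DIV 5, 9. Mean time between consecutive network-spike peaks; AUC across DIV 5/7/9/12; DMSO baseline, negative fitting direction.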

Experiment [9] is described as follows: CCTE_Shafer_MEA_dev_network_spike_number: CCTE's Neural Network Formation Assay for Number of Network Spikes, Shafer Lab (AID 2284048).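 Also: synchronized bursts across electrodes counted on days 5 7 9 12 and integrated as AUC.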 The procedure, abridged: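 Extracellular recordings from 16-electrode wells track network formation in rat cortical cultures under continuous treatment from plating. The endpoint is network spike number, expressed as AUC across DIV 5–12 relative to DMSO vehicle.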

The nature of experiment [10]: CCTE_Shafer_MEA_dev_spike_duration_mean: CCTE's Neural Network Formation Assay for Mean Spike Duration, Shafer Lab (AID 2284051).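 Also: mean network spike duration pooled as area under curve over DIV 5 to 12 recordings.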 The procedure, abridged:
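Readout is the average length of network spikes, clustered firing across electrodes, summed over DIV 5, 7, 9 and 12 as area under the curve. Neurons from rat cortex developed networks on MEA plates under continuous 12-day exposure.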

A short description of experiment [11]: CCTE_Shafer_MEA_dev_network_spike_duration_std: CCTE's Neural Network Formation Assay for Standard Deviation of Network Spike Duration, Shafer Lab (AID 2284052).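 Also: area under curve of spike duration SD across recording days 5 to 12; hits are decreases in network spike duration SD versus DMSO vehicle.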 The procedure, abridged:
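Read-out is the trapezoidal area-under-the-curve across recordings made on days 5, 7, 9 and 12, fitted in the negative direction against DMSO baseline. Neurons were primary rat cortical cells treated from day 0, with treatment renewed at each feed.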

Experiment [12] can be described thus: CCTE_Shafer_MEA_dev_per_network_spike_spike_number_mean: CCTE's Neural Network Formation Assay for Mean Number of Spikes in a Network Spike, Shafer Lab (AID 2284053). The procedure, abridged:
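Continuous twelve-day exposure of developing rat cortical networks grown over 16 microelectrodes per well; spontaneous firing is captured at four time points, and the per-network-spike spike number is integrated over development by trapezoidal AUC.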

The nature of experiment [13]: CCTE_Shafer_MEA_dev_per_network_spike_spike_percent: CCTE's Neural Network Formation Assay for Percent of Spikes in a Network Spike, Shafer Lab (AID 2284054). The procedure, abridged: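 Developing networks of rat cortical neurons are dosed at day 0 and recorded extracellularly four times up to day 12. The endpoint is the area under the curve of percent spikes in network spikes, fitted in the negative direction relative to DMSO.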

Experiment [14] in a line: CCTE_Shafer_MEA_dev_LDH: CCTE's Lactate Dehydrogenase Assay for Cytotoxicity in the Neural Network Formation Assay, Shafer Lab (AID 2284068; active = hit-call score of the fitted dose curve at least 0.9, where 1 is the maximum;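 also: exposure for twelve days from plating with re-dosing on DIV 5 and 9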). The procedure, abridged:
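Cytotoxicity companion to network-formation recordings: rat cortical neurons received compound over 12 days of development, re-dosed at DIV 5 and 9 feeds. Viability was inferred from LDH enzyme activity relative to DMSO.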

Experiment [15] is described as follows: CCTE_Shafer_MEA_dev_AB: CCTE's Alamar Blue Assay for Cytotoxicity in the Neural Network Formation Assay, Shafer Lab (AID 2284083; active = hit-call score of the fitted dose curve at least 0.9, where 1 is the maximum;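 also: resazurin reduction fluorescence as viability of cultured neurons; twelve days of exposure from plating with re-dosing on DIV 5 and 9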). The procedure, abridged:
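Fluorescent resazurin reduction serves as the viability read-out, with DMSO as negative control and baseline. Cells were primary rat cortical neurons grown on MEA plates and dosed from day 0 to day 12, treatment renewed on DIV 5 and 9.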

Experiment [16] is described as follows: CCTE_Shafer_MEA_dev_mutual_information_norm: CCTE's Neural Network Formation Assay for Mutual Information Normalization, Shafer Lab (AID 2284091). The procedure, abridged: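 Exposure of primary rat cortical neurons began at plating and ran to DIV 12, with full media and treatment renewal after DIV 5 and 9 recordings. Mutual information AUC (DIV 5–12) was analysed for loss versus DMSO.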

Experiment [17] is described as follows: CCTE_Shafer_MEA_dev_correlation_coefficient_mean: CCTE's Neural Network Formation Assay for Mean Correlation Coefficient, Shafer Lab (AID 2284093). The procedure, abridged: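 Read-out: well-mean correlation coefficient of spike trains between electrode pairs, collapsed over four recording days as trapezoidal area-under-the-curve. Developing rat cortical neuron networks grown on MEAs received test chemical continuously from plating.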

A short description of experiment [18]: UKN2_HCS_IMR90_neural_migration: University of Konstanz (UKN) Leist Lab Neural Crest Cell Migration Assay in human induced IMR90 Pluripotent Stem Cells (UKN2) (AID 2284204). The settings on record: actives raise or lower the signal. The procedure, abridged: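 Using a 96-well stopper format with PLO/laminin/fibronectin coating, neural crest cells from iPSC migrate in cytokine-supplemented N2-S medium; after 24 h, chemicals are applied for a further 24 h, then cells are imaged after dye staining.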

Experiment [19] is described as follows: IUF_NPC1b_proliferation_BrdU_72hr: Leibniz Research Institute for Environmental Medicine (IUF) 72-hour Neural Progenitor Cell Bromodeoxyuridine (BrdU) Proliferation Assay (NPC1b) (AID 2284207). The procedure, abridged: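 Neural progenitor spheres of human fetal origin are treated for three days; BrdU added for the last 16 h is quantified by luminescence ELISA, with DMSO as baseline and EGF/FGF omission as positive control.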

A short description of experiment [20]: IUF_NPC1a_proliferation_area_72hr: Leibniz Research Institute for Environmental Medicine (IUF) 72-hour Neural Progenitor Cell Proliferation Area Assay (NPC1a) (AID 2284208). The procedure, abridged:
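Single 0.25–0.35 mm human fetal neural progenitor spheres in proliferation medium with EGF and FGF, exposed 72 h from plating without renewal at 37C, pH 7.2-7.6. Sphere area growth measured by automated phase-contrast imaging, relative to DMSO.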

The nature of experiment [21]: CCTE_Mundy_HCI_Cortical_Synap_Neur_Matur_NeuriteSpotCountPerNeuriteLength: CCTE's Synaptogenesis and Neurite Maturation Assay in rat cortical cells for Neurite Spot Count per Neurite Length, Mundy Lab (AID 2284210). The procedure, abridged:
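Neurite-associated synapse density (synaptophysin puncta per unit neurite length) is measured by fluorescence high-content imaging in rat cortical cultures treated from DIV 7 and fixed at DIV 12, with DMSO as negative control.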

Experiment [22] is described as follows: CCTE_Mundy_HCI_Cortical_NOG_NeuriteCount: CCTE's Neurite Outgrowth Assay in rat cortical cells for Neurite Count, Mundy Lab (AID 2284212).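 Also: cells fixed about two days after chemical exposure began.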 The procedure, abridged:
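Rat cortical primary cells; compound added 2 h post-plating, 1/10 dilution of working solution. Anti-betaIII-tubulin/AF488 ICC; ArrayScan neurite count vs DMSO.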

A short description of experiment [23]: CCTE_Mundy_HCI_Cortical_NOG_NeuriteLength: CCTE's Neurite Outgrowth Assay in rat cortical cells for Neurite Length, Mundy Lab (AID 2284213). The procedure, abridged: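 First, rat primary cortical cells were plated and, 2 h later, given test chemical as a 1/10 dilution. Finally, βIII-tubulin immunostaining enabled automated imaging of neurite length.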

As for `CCOP(=O)(Oc1cnc(C(C)(C)C)nc1)OC(C)C` (stereo not drawn), the outcome in experiment [1], in [2], in [4], in experiment [5], in experiment [6] and in experiment [7] was inactive. Further, the compound was classed as inactive in [8], in experiment [9], in [10], in experiment [11], in experiment [12] and in experiment [13]. The outcome in experiment [16], in experiment [17], in experiment [18], in [20], in [21] and in experiment [22] was inactive. Also, the call in experiment [23] was inactive. Also, the AC50 in experiment [3] is 29.2 µM (active); in experiment [14], 11.4 µM (active); in [15], 11.7 µM (active); in experiment [19], 2.63 µM (active).
